These results are taken from PubChem BioAssay (NCI).

SMILES strings stand for the structures. This is part of a sample that, as a whole, favours compounds with a hit. Of some 79,000 tested, about 15% had one in any assay. Values without a mark were called inactive. Calls of active or inactive are those of the source. Rule as the data show it: active = growth inhibition above about 70%; inactive = the rest.

A short description of assay [1]: NCI Yeast Anticancer Drug Screen. Data for the rad50 strain (AID 155).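 Also: 0% = growth of vehicle-only cultures of the same strain.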 To be noted: S. cerevisiae rad50 strain growth inhibition, hits give high values. The method in brief: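 Vehicle-treated cultures provide the reference for the growth inhibition reported for compound-exposed, repair-deficient yeast.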
The nature of assay [2]: NCI Yeast Anticancer Drug Screen. Data for the mec2-1 strain (AID 157). To be noted: S. cerevisiae mec2-1 strain, hits give high values. The method in brief: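 Using mec2-1 yeast: add compound, measure growth, express inhibition versus vehicle-treated cultures.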
A short description of assay [3]: NCI Yeast Anticancer Drug Screen. Data for the sgs1 mgt1 strain (AID 161).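 Also: 0% = growth of cultures given vehicle only.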 As to conditions: S. cerevisiae sgs1 mgt1 strain, hits give high values. The method in brief: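 Percent growth inhibition was derived by comparing compound-exposed mutant yeast with vehicle-exposed cultures. The strain carries alterations in DNA damage repair.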
Assay [4] in a line: NCI Yeast Anticancer Drug Screen. Data for the cln2 rad14 strain (AID 165).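 Also: 0% = growth equal to vehicle treated cultures.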 As to conditions: S. cerevisiae cln2 rad14 strain, hits give high values. Put shortly: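 Yeast strain cln2 rad14, bearing defects in cell cycle control and DNA repair, serves as the test system; values reflect growth inhibition compared with vehicle.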
The nature of assay [5]: NCI Yeast Anticancer Drug Screen. Data for the bub3 strain (AID 167). As to conditions: S. cerevisiae bub3 mutant strain, hits give high values. Put shortly:
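Mutant yeast screening strain plus compound; vehicle-treated cultures serve as the 0% inhibition reference.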

The nature of assay [6]: NCI Yeast Anticancer Drug Screen. Data for the mlh1 rad18 strain (AID 175). As to conditions: S. cerevisiae mlh1 rad18 strain growth inhibition, hits give high values. Put shortly:
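Steps: expose repair-defective yeast to compound; measure growth; express inhibition against vehicle-treated controls.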

Where [7] appears, read: at 5.0 µM (retest, dose inferred, filed as 0.5).
Setting [8] is: at 50.0 µM (retest, dose inferred, filed as 5.0).

In the case of `CCOC(=O)CN1C(=O)S/C(=C/c2ccc([N+](=O)[O-])o2)C1=O`, the growth inhibition was 9% in assay [1] (setting [7]); 93% (active) in assay [1] (setting [8]); 77.2% (active) in assay [1] (at 50.0 µM); 3% in assay [2] (setting [7]); 94% (active) in assay [2] (setting [8]); 76% (active) in assay [2] (at 50.0 µM). Moreover, the growth inhibition was 12% in assay [3] (setting [7]); 98% (active) in assay [3] (setting [8]); 91.3% (active) in assay [3] (at 50.0 µM); -3% in assay [4] (setting [7]); 89% (active) in assay [4] (setting [8]); 56.3% in assay [4] (at 50.0 µM). Further, the growth inhibition in assay [5] (setting [7]) was 3%; in assay [5] (setting [8]), 96% (active); in assay [5] (at 50.0 µM) it was 86% (active); in assay [6] (setting [7]) it was 21%; in assay [6] (setting [8]), 96% (active); in assay [6] (at 50.0 µM) it was 87.1% (active).

Take `CC1(C)CC(=N/O)/C(=N/O)C(=N\NC(N)=S)/C1`: the growth inhibition was 7% in assay [1] (setting [7]); 54% in assay [1] (setting [8]); 69.9% in assay [1] (at 50.0 µM); -2% in assay [2] (setting [7]); 35% in assay [2] (setting [8]); 49.1% in assay [2] (at 50.0 µM). Moreover, the growth inhibition in assay [3] (setting [7]) was 1%; in assay [3] (setting [8]) it was 63%; in assay [3] (at 50.0 µM), 76.9% (active); in assay [4] (setting [7]), -12%; in assay [4] (setting [8]), 28%; in assay [4] (at 50.0 µM), 30.2%. Besides, the growth inhibition was -1% in assay [5] (setting [7]); 47% in assay [5] (setting [8]); 64.9% in assay [5] (at 50.0 µM); -3% in assay [6] (setting [7]); 62% in assay [6] (setting [8]); 73.5% (active) in assay [6] (at 50.0 µM).

With `CCCC/C=C1\CCC(CN2CCOCC2)C1=O` (stereo not given), the growth inhibition was 56% in assay [1] (setting [7]); 100% (active) in assay [1] (setting [8]); 90.5% (active) in assay [1] (at 50.0 µM); 39% in assay [2] (setting [7]); 100% (active) in assay [2] (setting [8]); 92.8% (active) in assay [2] (at 50.0 µM). Besides, the growth inhibition in assay [3] (setting [7]) was 43%; in assay [3] (setting [8]), 100% (active); in assay [3] (at 50.0 µM) it was 91.4% (active); in assay [4] (setting [7]), 44%; in assay [4] (setting [8]), 98% (active); in assay [4] (at 50.0 µM) it was 90.8% (active). For the same compound, the growth inhibition in assay [5] (setting [7]) was 69%; in assay [5] (setting [8]), 100% (active); in assay [5] (at 50.0 µM), 91.2% (active); in assay [6] (setting [7]), 61%; in assay [6] (setting [8]), 98% (active); in assay [6] (at 50.0 µM), 90.7% (active).

Regarding `COc1ccc(C(=O)C2OC2c2ccccc2)cc1` (stereo not given), the growth inhibition is -2% in assay [1] (setting [7]); 23% in assay [1] (setting [8]); 42.4% in assay [1] (at 50.0 µM); -6% in assay [2] (setting [7]); 9% in assay [2] (setting [8]); 15.4% in assay [2] (at 50.0 µM). Besides, the growth inhibition in assay [3] (setting [7]) is -1%; in assay [3] (setting [8]), 20%; in assay [3] (at 50.0 µM), 30%; in assay [4] (setting [7]), -32%; in assay [4] (setting [8]), 3%; in assay [4] (at 50.0 µM), 20.1%. Also, the growth inhibition in assay [5] (setting [7]) is 3%; in assay [5] (setting [8]) it was 18%; in assay [5] (at 50.0 µM), 58.5%; in assay [6] (setting [7]), 7%; in assay [6] (setting [8]) it was 59%; in assay [6] (at 50.0 µM) it was 34.7%.

With `CCCCC(CC)(COC(C)=O)COC(C)=O`, the growth inhibition in assay [1] (setting [7]) is -3%; in assay [1] (setting [8]), 0%; in assay [1] (at 50.0 µM), 7%; in assay [2] (setting [7]) it was 1%; in assay [2] (setting [8]) it was 2%; in assay [2] (at 50.0 µM), 12.7%. Also, the growth inhibition in assay [3] (setting [7]) is 3%; in assay [3] (setting [8]), -1%; in assay [3] (at 50.0 µM), 2.6%; in assay [4] (setting [7]), 2%; in assay [4] (setting [8]), 5%; in assay [4] (at 50.0 µM), 42.5%. The growth inhibition in assay [5] (setting [7]) was 4%; in assay [5] (setting [8]) it was 4%; in assay [5] (at 50.0 µM), -2%; in assay [6] (setting [7]), 1%; in assay [6] (setting [8]) it was -1%; in assay [6] (at 50.0 µM), -16.7%.
